Assay outcomes from PubChem BioAssay.
Rows were chosen to be rich in hits. Some 2% of all compounds tested hit in one or more screens of this group.
PKA-R2B activ = PKA-R2B complex activation | P22694+P31323 | PKA-R2B holoenzyme dissociation, Cy5-IP20 fluorescence polarization; R2B truncated from residue 108, S112A mutant; 0% DMSO only, 100% 113 µM cGMP | activation, % at 11.4 µM | actives 0.079% (n = 340,000) | AID 504700;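 active = activation above a cutoff set at the mean over all compounds plus 3 SD, cut at about 18% in these data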;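 note: higher means more holoenzyme dissociation and a rise in polarization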
Target sequence (P31323 whole entry, looked up, other chains not shown, the tested form may be a part): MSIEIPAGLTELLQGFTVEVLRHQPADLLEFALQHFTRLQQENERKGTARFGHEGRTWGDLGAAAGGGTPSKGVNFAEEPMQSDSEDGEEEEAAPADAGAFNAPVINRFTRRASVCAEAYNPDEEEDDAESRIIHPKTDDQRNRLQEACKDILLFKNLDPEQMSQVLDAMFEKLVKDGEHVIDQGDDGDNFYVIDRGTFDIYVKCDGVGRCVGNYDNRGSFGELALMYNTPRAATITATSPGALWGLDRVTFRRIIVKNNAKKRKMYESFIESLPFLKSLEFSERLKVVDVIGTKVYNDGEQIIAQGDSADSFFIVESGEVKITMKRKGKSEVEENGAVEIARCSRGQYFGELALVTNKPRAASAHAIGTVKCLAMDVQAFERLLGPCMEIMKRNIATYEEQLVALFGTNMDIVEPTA
bovine MsrA act = bovine methionine sulfoxide reductase A activation | purified bovine MsrA, absorbance read-out | activation, % at 10.6 µM | AID 602163 | actives 0.3% (n = 360,000); in the data active = activation above about 7.5%;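 note: 0% = vehicle and 100% = reference activator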
Mot1-301 SUMO = blocks SUMOylation pathway, rescuing yeast Mot1-301 growth. S. cerevisiae Mot1-301 growth rescue, ATP luminescence, 38.5C; percent above DMSO median, 100 means doubled. growth rescue, % at 18.8 µM. actives 1% (n = 320,000). AID 2716;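 active = every valid replicate shows activation above 250% relative to neutral control wells; inactive = the rest, any valid replicate at or below 250%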;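 note: OY570 slx delta 5 strain wells were the positive control but not used for scaling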
PKA-R1A activ = activators of PKA-R1A complex | P00514+P68181 | PKA-R1A dissociation, Cy5-IP20 fluorescence polarization; scaled: DMSO 0%, 113 µM cGMP 100% | activation, % at 11.4 µM | actives 0.083% (n = 340,000);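 active = percent activation above the mean of all tested compounds plus 3 SD, cut at about 19% in these data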;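 note: higher means more PKAc released from R1A so a rise in polarization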
MsrA inhibitor = inhibits bovine methionine sulfoxide reductase A. purified bovine MsrA, absorbance read-out. inhibition, % at 15.5 µM. actives 0.75% (n = 360,000); in the data active = inhibition above about 4.5%;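 note: 0% = vehicle wells with enzyme and 100% = reference inhibitor wells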
Yeast Mot1 SUMO = yeast SUMO pathway inhibition in dose response; S. cerevisiae Mot1-301 galactose growth, ATP luminescence, 24 h; -100 = growth of slx-deleted rescue strain; 2,300 tested, under 10 active; AID 493004; shares compounds with Mot1-301 SUMO; growth activity, percent, % at 42 µM;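 active = Signal drops as the depositor expects, and the fitted half-maximal dose is no more than ten times the top valid tested dose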;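 note: more negative values mean stronger growth rescue toward the control strain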
* hit, by the source's call; · = no result shown; + = active, no number; [ ] = remark or other dose.

SMILES	PKA-R2B activ	bovine MsrA act	Mot1-301 SUMO	PKA-R1A activ	MsrA inhibitor	Yeast Mot1 SUMO
O=C(CSc1nnc(COc2ccccc2Cl)o1)NC(=O)NC1CCCC1	4	-2	392*	-6	0	0
O=C(NCc1ccccc1)[C@H]1CCCN1C(=O)[C@H]1CCCN1C(=O)c1ccc(F)c(C(F)(F)F)c1	·	·	·	·	1	·
CCOC(=O)N1CCN(S(=O)(=O)c2ccc(Br)s2)CC1	9	-4	365*	10	1	0
O=C(Nc1cc(Cl)ccc1Oc1ccccc1)C1=COCCO1	-20	-1	12	1	1	·
COC(=O)CCC(=O)OC1(C)C(=O)C2=CN(Cc3ccccc3)C(c3ccc(OC)cc3)=CC2=C(Br)C1=O (stereo unspecified)	-8	-1	16	2	2	·
N/C(Cn1cncn1)=N\NC(=O)c1ccc(Cl)cc1Cl	-8	-3	778*	-2	2	1
Cc1ccc2cccc(OCc3nnc(SCC(=O)O)n3C)c2n1	2	-4	+	-5	1	0
CCCc1ccc(S(=O)(=O)NCCc2ccncc2)cc1	10	-1	541*	2	-1	0
O=C(c1cccs1)N(C(=O)c1cccs1)c1ccc(Br)cn1	-7	-2	482*	9	0	-3
CCCCSc1nc2sc3c(c2c(=O)n1-c1ccc(OC)cc1)CCN(C)C3	9	-3	·	-1	0	·
NS(=O)(=O)c1cc(C(=O)OCC(=O)Nc2ccc(Cl)cc2[N+](=O)[O-])ccc1Cl	-15	-12	13	-9	0	·
CCCC(O)(CCC)C(=O)NNc1ccc(C)cc1	0	-3	643*	2	3	0
COc1ccc(NC(=O)CC(C)C)c(OC)c1	1	-2	789*	-9	0	0
Cc1ccc(S(=O)(=O)Oc2ccc(/C=C3\N=C(c4cccc(C)c4)OC3=O)cc2)cc1	2	-4	+	-4	0	0
CC(C)S(=O)(=O)N[C@@H]1c2cc3c(cc2[C@H](c2ccccc2)[C@H]1C)OCO3	·	·	·	·	0	·
CCOc1ccc2[nH]c(=O)c(CN(Cc3ccco3)C(CC)c3nnnn3Cc3ccccc3)cc2c1 (stereo unspecified)	6	0	+	-9	0	0
CCOc1ccc(N(CC)C(=O)COc2cc(=O)n(C)c3ccccc23)cc1	-2	-3	0	-10	0	·
COc1ccc(C2CC(=O)C(c3ccc(F)cc3)=CN2Cc2ccccc2)cc1 (stereo unspecified)	·	·	·	·	0	·
O=S1(=O)CCSC[C@@H](CN2CCOCC2)N1	·	·	·	·	2	·
COC(=O)[C@]12C[C@H](CC(=O)NCc3cccc4ccccc34)C(=O)N(CCC3=CCCCC3)C1=C[C@H](C(C)(C)C)O[C@@H]2C	·	·	·	·	0	·
CCOC(=O)c1c(C)n(C)c2cc(-c3ccc(C)cc3)c(O)cc12	-14	-4	645*	-13	2	0
COc1cc(NC(=O)CSCc2cnn(-c3ccccc3)c2-n2cccc2)cc(OC)c1	-13	1	9	-10	0	·
Cc1cccc(Cn2c(C(=O)OC(C)C)cc3c2ccn3C)c1	-2	-2	+	9	0	1
COc1ccc(-c2noc(N3CCC(C(=O)NCCCN4CCCCC4)CC3)n2)cc1	-5	1	7	2	-1	·
CCCCOCCCNC(=O)C[C@H]1C[C@@]2(C(=O)OC)C(=C[C@H](C3CCCC3)O[C@@H]2C)N(Cc2ccccc2)C1=O	·	·	·	·	1	·
SMILES	PKA-R2B activ	bovine MsrA act	Mot1-301 SUMO	PKA-R1A activ	MsrA inhibitor	Yeast Mot1 SUMO
COc1cc(CNCCN2CCOCC2)ccc1OCc1ccccc1Cl	3	1	453*	-12	1	0
O=C(Nc1nc(-c2ccccc2)cs1)NC1CCCCC1	-1	-2	4	4	-1	·
O=C1c2nccnc2C(=O)N1c1ccc(C(F)(F)F)cc1	4	-1	588*	9	-1	-1
Cc1ccc2nc(-c3ccc(F)cc3)c(Cc3cccc(F)c3)n2c1	·	·	·	·	1	·
Cc1ccccc1C(=O)N1CCC[C@@H]1C(=O)N1CCC[C@H]1C(=O)NCc1ccccc1	·	·	·	·	1	·
COc1ccccc1Cc1c(-c2ccc(F)cc2)nc2c3ccccc3ccn12	·	·	·	·	1	·
C=CCN=C1NC(c2cccc(F)c2)C(C(=O)OC)=C(C)N1C (stereo unspecified)	·	·	·	·	1	·
CC(C)c1[nH]nc2c1C(c1ccccc1)N(Cc1ccccc1)C2=O (stereo unspecified)	·	·	·	·	2	·
O=c1c2c3c(sc2ncn1/N=C/c1ccc([N+](=O)[O-])o1)CCCC3	1	8	290*	-10	0	·
CC(=O)Nc1cccc2c1C(=O)N(c1ccccc1C)C2=O	7	-3	518*	1	2	-1
O=c1c2c(-c3cccs3)csc2ncn1-n1cccc1	-5	-2	-6	-7	1	·
COc1ccccc1NC(=O)c1ccc(-n2ccnc2)c([N+](=O)[O-])c1	8	-1	513*	-10	1	0
COc1ccc(C(=O)N(CCc2ccccc2)Cc2ccccc2)c(OC)n1	-6	-2	658*	2	1	0
Cc1ccc(N2CN(CCc3ccccc3)CNC2=S)cc1	-5	-1	419*	7	-2	1
COc1ccc(NC(=O)CN(C)C(=O)c2cc(C)on2)cc1	3	-5	678*	4	0	0
Clc1ccc(CN(Cc2ccccc2)C(c2cccs2)c2nnnn2C2CCCC2)cc1 (stereo unspecified)	-4	-1	657*	-2	1	1
C/C=C/C(=O)OCC(=O)Nc1nc2ccc(C)cc2s1	2	-1	361*	-4	1	0
O=C1CCC(C(=O)N2CCN(c3ccc(F)cc3)CC2)CN1CC1CCCCC1 (stereo unspecified)	0	-3	22	2	0	·
COc1c(Cl)cc(Cl)cc1CNc1ccc(S(N)(=O)=O)cc1	5	-4	327*	-2	1	·
COc1ccc(/C=N/NC(=S)NCc2ccccc2)cc1OC	-9	-11	-10	-12	2	·
Cc1ccc(C)c(C(C)NC(=O)c2ccncc2)c1 (stereo unspecified)	-2	-2	752*	1	0	0
